Measurements as given in PubChem BioAssay (NCI).
This is part of a sample that, as a whole, favours compounds with a hit. Of some 83,000 tested, about 20% had one in any assay.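 Assay: single dose, 48 h. Readout: percent growth (0 = no net growth; negative = cell death). Active: <10.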 Active and inactive are the calls of the source.

Test system: MDA-MB-468 breast
Assay: NCI-60 one-dose screen, 48 h (100 = growth as untreated, 0 = no growth, -100 = all killed)
Conditions: 10 µM unless noted

SMILES	growth
CN1C(=O)N(C)C2C1NN=c1s/c(=C\c3ccsc3)c(=O)n12 (stereo not given)	34.3% (inactive)
COc1ccccc1S(=O)(=O)Nc1ccc2c(c1)CN(C)C(=O)N2	21.1% (inactive)
S=C=NP1(N=C=S)=NP(N=C=S)(N=C=S)=NP(N=C=S)(N=C=S)=NP(N=C=S)(N=C=S)=N1 (stereo not given)	107% (inactive)
CC1(c2ccccc2)CO1 (stereo not given)	110% (inactive)
CCn1cc(CNc2ccc(C(=O)Nc3ccc4ccccc4c3)cc2)c(C)n1	24.5% (inactive)
O=S(=O)(NCCCNc1nccc(-n2ccc3cccnc32)n1)c1ccc(Br)cc1	90.3% (inactive)
O=c1[nH][nH]c(=O)c2cc([N+](=O)[O-])ccc12	109% (inactive)
CN(Cc1cnc2nc(N)nc(N)c2n1)c1c(Cl)cc(C(=O)NC(CCC(=O)O)C(=O)O)cc1Cl (stereo not given)	15.3% (inactive)
Cc1ccc(-c2csc3nc(C)c(CCCl)c(=O)n23)cc1	83.6% (inactive)
c1cc2ccc1CNCCN1CCNCc3ccc(cc3)Oc3ccc(cc3)CNCCN(CCNCc3ccc(cc3)O2)CCNCc2ccc(cc2)Oc2ccc(cc2)CNCC1	-77.6% (active)
O=S(=O)(O)CCl	108% (inactive)
S=C(Cc1ccc2c(c1)CCCC2)N1CCOCC1	105% (inactive)
OC1CCN(CCCOc2c3ccccc3nc3c2oc2ccc(Cl)cc23)CC1	-8.36% (active)
NS(=O)(=O)c1ccc(C(=O)N=Nc2c(O)[nH]c3ccc(Cl)cc23)cc1	110% (inactive)
CN(C)c1ccc(N=C2C=CC(=O)c3ccccc32)cc1	65.6% (inactive)
COc1nc(=O)n(C2C=CC(=O)O2)cc1F (stereo not given)	11.9% (inactive)
Clc1ccc2c(NCCCNCc3ccc4c(c3)OCO4)ccnc2c1	-11.9% (active)
c1nc2ccc(-c3cc4ccc5[nH]ncc5c4c4c3CCCC4)cc2[nH]1	17.1% (inactive)
O=C(NNc1nc2cc(F)ccc2n2c(CN3CCC(O)C3)ccc12)c1cnccn1 (stereo not given)	-17.3% (active)
COc1ccc2[nH]cc(-c3nc(-c4c[nH]c5c(Cl)nccc45)cs3)c2c1	34.1% (inactive)

SMILES	growth
COc1cc(-c2nc3cc(Cl)c(Cl)cc3[nH]2)ccc1OCC(=O)NN	100% (inactive)
COc1cc(-c2nc(SCCC(C)C)nc(Nc3ccccc3Cl)c2C#N)cc(OC)c1OC	108% (inactive)
Cc1ccc(NC(=O)c2sc3nc(C)c(C(=O)c4ccccc4)cc3c2N)cc1	79% (inactive)
CCCCSc1ncnc2c1ncn2C1CCCCO1 (stereo not given)	122% (inactive)
O=C(Nc1ccccc1)c1sc(-c2ccccc2)cc1O	107% (inactive)
COc1ccccc1C1OC2=Nc3cc(C)c(C)cc3NC2C1=O (stereo not given)	66.2% (inactive)
N#Cc1c(-c2ccccc2)nc2c(c(-c3ccc(Cl)cc3)nn2-c2ccccc2)c1-c1ccc([N+](=O)[O-])cc1	104% (inactive)
C=C1C(=O)O[C@H]2[C@H]1CC/C(COC(=O)NCc1cn(C)c3ccccc13)=C\CC[C@@]1(C)O[C@@H]21	-38.4% (active)
CCOC(=O)n1cc(-c2nonc2-c2cn(C)c3ncccc23)c2ccccc21	-8.56% (active)
COc1ccc(-c2cc(-c3ccccc3)nc(N3CCN(CCNc4ccnc5cc(Cl)ccc45)CC3)n2)cc1	-54.7% (active)
Cc1ccc(C(=O)Cc2ccccc2)c(O)c1	117% (inactive)
O=C(Nc1ncc(Cc2cc(C(F)(F)F)ccc2Cl)s1)C(=S)N1CCOCC1	84.3% (inactive)
Cn1c(=O)c2nc3c(=O)n(C)c(=O)n(C)c3nc2n(C)c1=O	92.1% (inactive)
COc1cc(-c2cc(-c3nc4ccccc4[nH]3)[nH]n2)cc(OC)c1OC	14.7% (inactive)
O=C(Nc1ccc2ncsc2c1)c1csc(Nc2ccc3[nH]ncc3c2)n1	35.6% (inactive)
COc1ccc(-c2cnc(NC(=O)CCCCCCNC(=O)C(O)(O)C(F)(F)F)s2)cc1	-33.6% (active)
O=[N+]([O-])c1ccc(NCSc2ccc(Cl)cc2)cc1	98.6% (inactive)
O=c1nc2oc3ccc4ccccc4c3cc-2s1	-3.68% (active)
CCN(CC)CCC(=O)Nc1ccc(Cn2nnc3c2C(=O)c2nnn(Cc4ccc(NC(=O)CCN(CC)CC)cc4)c2C3=O)cc1	-66.4% (active)
C/C(=N\O)c1ccc(NC(=O)CSc2nnc(-c3cc(-c4ccc(S(N)(=O)=O)cc4)nc4ccccc34)n2-c2ccccc2)cc1	63.1% (inactive)
